Screening results from PubChem BioAssay.
Sampled rows, rich in hits. Any-hit rate of the full collection: about 1.6%.
PREPL inh = PREPL enzyme inhibitors, primary screen, biochemical, fluorescence polarization; Prolyl endopeptidase-like (Homo sapiens), Q4J6C6; recombinant PREPL, fluorescence polarization activity-based probe; inhibition, % at 5.96 µM; actives 0.68% (n = 320,000); AID 2751, 2010; in the data active = inhibition above about 43%;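 note: 0% = enzyme with DMSO and 100% = wells lacking enzyme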
Target sequence (Q4J6C6 whole entry, looked up): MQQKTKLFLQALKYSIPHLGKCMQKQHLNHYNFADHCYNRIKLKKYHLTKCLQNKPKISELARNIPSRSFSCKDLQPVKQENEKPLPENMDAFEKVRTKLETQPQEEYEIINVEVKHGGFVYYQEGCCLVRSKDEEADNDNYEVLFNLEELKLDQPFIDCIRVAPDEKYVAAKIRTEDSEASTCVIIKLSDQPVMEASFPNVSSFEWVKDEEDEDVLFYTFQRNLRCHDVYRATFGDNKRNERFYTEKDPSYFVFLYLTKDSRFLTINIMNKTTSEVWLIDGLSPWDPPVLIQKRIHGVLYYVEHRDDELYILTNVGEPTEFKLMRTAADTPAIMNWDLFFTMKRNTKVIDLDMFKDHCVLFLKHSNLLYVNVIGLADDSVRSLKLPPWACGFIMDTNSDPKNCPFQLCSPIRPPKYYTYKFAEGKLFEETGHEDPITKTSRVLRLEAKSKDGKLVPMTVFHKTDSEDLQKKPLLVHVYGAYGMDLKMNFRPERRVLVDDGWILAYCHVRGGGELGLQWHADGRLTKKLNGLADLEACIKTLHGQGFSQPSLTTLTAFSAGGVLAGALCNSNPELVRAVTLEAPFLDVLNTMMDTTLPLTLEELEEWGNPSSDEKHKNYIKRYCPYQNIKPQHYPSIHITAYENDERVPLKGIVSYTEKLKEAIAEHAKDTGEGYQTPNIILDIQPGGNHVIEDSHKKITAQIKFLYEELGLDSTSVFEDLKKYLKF
Pemphigus Ab inh = inhibitors of pemphigus antibody binding to DSG3, primary screen, biochemical, bead-based, flow cytometry, scFv-GFP; Desmoglein-3 (Homo sapiens), P32926; DSG3-coupled beads, scFv-anti-DSG3-GFP binding; stronger effect = lower value; binding (percent of control), % at 10 µM; actives 0.48% (n = 310,000); AID 588358, 2011;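 active = binding more than 3 SD below its plate's average and above zero; inconclusive = below that plate limit but binding exactly zero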;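 note: hits lower antibody fragment binding to DSG3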
GRK2 aptamer HTS = compounds blocking aptamer binding on GRK2 – biochemical, human GRK2, bead flow cytometry, HTS, primary screen; actives 0.59% (n = 330,000); inhibition of aptamer binding, % at 10 µM; AID 488847, 2010; FAM-aptamer displacement from GRK2;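 active = inhibition of aptamer binding above 40%, roughly 3 SD of noise, on plates passing a quality check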;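 note: median bead fluorescence of bound FAM aptamer so fluorescent compounds give negative values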
JMJD2C inh = inhibitors of GASC-1 histone demethylase, primary screen, biochemical, fluorescence, DELFIA europium | inhibition, % at 2.35 µM | GST-JMJD2C(1-420) H3K9me3 demethylation | AID 2099, 2009 | Lysine-specific demethylase 4C (Homo sapiens), Q9H3R0 | actives 0.069% (n = 330,000);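 active = more than half of a compound's replicate wells show inhibition beyond 50%, single wells judged on their own value; inconclusive = some, but no more than half, of replicates pass 50% inhibition; inactive = no replicate passes 50% inhibition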;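 note: signal counts dimethyl H3K9 product captured on neutravidin plate; 0% = median of DMSO wells and 100% = 0.3 times that DMSO median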
VLA-4 inh = inhibition in human VLA-4 binding assay, primary screen, VLA-4 allosteric modulator project, MLPCN library, flow cytometry, VLA-4 expressing cells; AID 2557, 2010; ligand binding flow cytometry; inhibition, % (about 7 µM as worked out from the volumes in the protocol); Integrin alpha-4 (Homo sapiens), P13612; actives 0.2% (n = 330,000); in the data active = inhibition above about 50%
VLA-4 mod pick = retest of VLA-4 allosteric modulators, confirmation, cell-based, cherry-picked plates, U937, HUTS-21 LIBS antibody. shares compounds with VLA-4 inh. U937 cells, HUTS-21 LIBS mAb binding, flow cytometry; LDV ligand present at threefold Kd. inhibition, % at 6.7 µM. actives 2% (n = 1,300); in the data active = inhibition above about 40%;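 note: 0% = ligand without compound and 100% = no ligand background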
Numbers without * were called inactive; ! = a repeat was not active.

Results for Cc1ccc(N(CC2=NCCN2)c2cccc(O)c2)cc1 ?
PREPL inh: -95; Pemphigus Ab inh: 102; GRK2 aptamer HTS: 2; JMJD2C inh: -23; VLA-4 inh: 55*!; VLA-4 mod pick: 6

Results for O=C(COC(=O)c1ccccc1Br)Nc1ccccc1F ?
PREPL inh: 12; Pemphigus Ab inh: 104; GRK2 aptamer HTS: 4; JMJD2C inh: 4; VLA-4 inh: 36; VLA-4 mod pick: 8

How did Cc1cc(C)c(NC(=O)CN2C(=O)NC3(CCc4ccccc43)C2=O)c(Cl)c1 (stereo not drawn) do in these assays?
PREPL inh: 4; Pemphigus Ab inh: 101; GRK2 aptamer HTS: 0; JMJD2C inh: 1; VLA-4 inh: 4

What do the screens show for `Cc1cc(C)n(-c2nc(C)nc(N)n2)n1`?
PREPL inh: 8; Pemphigus Ab inh: 83; GRK2 aptamer HTS: 1; JMJD2C inh: 15; VLA-4 inh: 1; VLA-4 mod pick: -4

What do the screens show for `OC[C@H]1O[C@@H](n2cnc3c(Nc4ccccc4)ncnc32)[C@H](O)[C@@H]1O`?
PREPL inh: 4; Pemphigus Ab inh: 107; GRK2 aptamer HTS: 3; JMJD2C inh: inconclusive; VLA-4 inh: 3; VLA-4 mod pick: 2

What do the screens show for `O=C(NCCc1nc2ccccc2[nH]1)/C(=C/c1ccco1)NC(=O)c1ccco1`?
PREPL inh: -2; GRK2 aptamer HTS: 2; JMJD2C inh: 7; VLA-4 inh: 5

What do the screens show for `COc1cc(N)c(Cl)cc1C(=O)OCC(=O)NCC1CCCCC1`?
PREPL inh: 10; Pemphigus Ab inh: 119; GRK2 aptamer HTS: 0; JMJD2C inh: 2; VLA-4 inh: 11; VLA-4 mod pick: 5

Results for CO/N=C/CC(=O)c1ccc([N+](=O)[O-])c(CS(=O)(=O)c2ccc(Cl)cc2)c1 ?
PREPL inh: 8; Pemphigus Ab inh: 92; GRK2 aptamer HTS: 2; JMJD2C inh: -3; VLA-4 inh: 42; VLA-4 mod pick: -18

How did O=C(NCCc1c[nH]c2ccccc12)C(=O)NCC1OCCCN1S(=O)(=O)c1cc(F)ccc1F (stereo not drawn) do in these assays?
PREPL inh: 9; Pemphigus Ab inh: 112; GRK2 aptamer HTS: 0; JMJD2C inh: 4; VLA-4 inh: 33

Results for CCC(C)NC(=O)CC(NS(=O)(=O)c1ccc(Cl)cc1)c1ccco1 (stereo not drawn) ?
PREPL inh: 8; Pemphigus Ab inh: 104; GRK2 aptamer HTS: 6; JMJD2C inh: -10; VLA-4 inh: 108*; VLA-4 mod pick: 8

Results for CSc1ccccc1C(=O)C1CCCN(C(=O)c2ccc(N3CCOCC3)cc2)C1 (stereo not drawn) ?
PREPL inh: 1; Pemphigus Ab inh: 100; GRK2 aptamer HTS: 1; JMJD2C inh: -3; VLA-4 inh: 0

What do the screens show for `O=c1c2ccccc2ncn1-c1ccc(Br)cc1[N+](=O)[O-]`?
Pemphigus Ab inh: 107; GRK2 aptamer HTS: 0; JMJD2C inh: 1; VLA-4 inh: 1

How did CC1CCCN(C(=O)c2cc(F)c(F)cc2Cl)C1 (stereo not drawn) do in these assays?
PREPL inh: 15; Pemphigus Ab inh: 96; GRK2 aptamer HTS: 0; JMJD2C inh: -2; VLA-4 inh: 0

How did CCOC(=O)Cc1nnc(Nc2cccc(O)c2)c2ccccc12 do in these assays?
PREPL inh: 27; Pemphigus Ab inh: 82; GRK2 aptamer HTS: 1; JMJD2C inh: -2; VLA-4 inh: 89*; VLA-4 mod pick: -15

How did NS(=O)(=O)c1ccc(NC(=S)N2CCN(c3cccc(Cl)c3)CC2)cc1 do in these assays?
PREPL inh: -28; Pemphigus Ab inh: 98; GRK2 aptamer HTS: 0; JMJD2C inh: -2; VLA-4 inh: -5

What do the screens show for `CCOC(=O)c1c(C)[nH]c(C(=O)COC(=O)CSC)c1C`?
PREPL inh: -6; Pemphigus Ab inh: 88; GRK2 aptamer HTS: 1; JMJD2C inh: 4; VLA-4 inh: 91*; VLA-4 mod pick: -7
